# In PubChem BioAssay AID720641 (ICCB-Longwood Screening Facility, Harvard Medical School, 2013):
# About 900 (0.53%) of roughly 170,000 compounds were called active.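 The calls were made as follows: active = relative growth at most 50% at the other temperature and 20+ points below 30 °C, or under 10% at both; inactive = the rest, inconclusive results apart.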 The entries come from a sample that favours actives as a whole.
# Test: Staphylococcus aureus RN4220 growth blockers – two temperatures, LtaS inhibitor project, primary screen (AID 720641)
# Conditions: S. aureus RN4220 growth, OD600, 20 h, 42 °C, stronger effect = lower value
Compound,relative growth,relative growth (measured here: growth at 30 °C)
CS(=O)(=O)NCCNc1cc(-c2ccccc2)nc2ccccc12,99.5% (inactive),72.5%
CC(C)C(C(=O)O)n1c(=S)[nH]c2ccccc2c1=O (stereo not given),77.7% (inactive),94.8%
CCN(Cc1ccccc1)C(=O)c1cc2sccc2n1Cc1ccccc1,108% (inactive),88.4%
CCn1nc(-c2cccs2)cc1C(=O)N(C)C,105% (inactive),86.8%
Cc1ccc(-c2nc3ccccn3c2Nc2c(C)cccc2C)o1,1.59% (active),1.66%
O=C(NCC12CC3CC(CC(C3)C1)C2)c1cc(-c2ccccc2O)no1,105% (inactive),101%
NC(=O)c1oc2ccccc2c1NC(=O)Cc1ccc(Cl)cc1,89.8% (inactive),77.5%
CC(NC(=O)CN1CCc2sccc2C1c1cccs1)c1ccc2c(c1)OCCO2 (stereo not given),116% (inactive),98.8%
O=C(Sc1cccs1)c1csc(C2COc3ccccc3O2)n1 (stereo not given),0.36% (active),-0.46%
CC(C)(C)C(=O)CN1C(=O)c2ccccc2C1=O,129% (inactive),89.2%
CC(C)CC(=O)n1c(=O)oc2ccccc21,96.6% (inactive),101%
Cc1ccc(NC(=O)c2nc(S(=O)(=O)Cc3cccc(C)c3)ncc2Cl)cc1,8.42% (active),21.7%
CC(Sc1ncnc2ccccc12)C(=O)Nc1cccc(C(F)(F)F)c1 (stereo not given),115% (inactive),80.8%
C/C=C/c1ccc(OCC(=O)OC(C)C(N)=O)c(OC)c1 (stereo not given),71.1% (inactive),88.7%
CCOC(=O)c1oc2ccccc2c1N=Cc1c(O)n(CC)c(=S)n(CC)c1=O,99% (inactive),93.3%
CCc1ccc2[nH]c(=O)c(CN(Cc3ccco3)C(=S)NCC(C)C)cc2c1,84% (inactive),74.7%
CC(C)Oc1ccc(NC(=O)c2cc3ccccc3o2)cc1,87.3% (inactive),89.7%
CCCOc1c(Br)cc(C(=O)O)cc1OC,90.2% (inactive),101%
Cc1ccc(NC(=O)CC2SC(=Nc3ccc(S(N)(=O)=O)cc3)NC2=O)cc1 (stereo not given),100% (inactive),94.2%
CCCCCc1c(C)nc(-c2ccccn2)[nH]c1=O,1.74% (active),1.83%
COC(=O)c1scc2c(N3CCCCC3)cc(C(F)(F)F)nc12,90.2% (inactive),95.5%
CCOC(=O)CCSc1ccccn1,0.28% (active),-0.27%
CCOC(=O)c1oc2nc(-c3ccccc3)cc(-c3ccco3)c2c1N,97.1% (inactive),91.1%
COCCCn1c(C)cc(C(=O)CSc2ncnc3ccccc23)c1C,136% (inactive),92.1%
CC1=CC(=O)C=CC1=N/C(=N\S(=O)(=O)c1ccc(C)cc1)c1ccccc1,104% (inactive),57.7%
COc1ccc(-c2nn(C)c3sc(C(=O)NCCN4CCN(c5ccccc5F)CC4)cc23)cc1OC,82.7% (inactive),76.9%
Cc1ccccc1-c1nc(CS(=O)(=O)CC(=O)NC(C)c2ccccc2)c(C)o1 (stereo not given),101% (inactive),105%
COc1ccc(F)cc1C(O)CSCc1ccccc1 (stereo not given),124% (inactive),84.8%

Compound,relative growth,relative growth (measured here: growth at 30 °C)
CC1CCCCN1C(=O)c1ccc(Br)cc1 (stereo not given),99.9% (inactive),91.1%
CCCNS(=O)(=O)c1ccc(N2CCCCS2(=O)=O)cc1,101% (inactive),93.7%
CC1=Nc2c(ccc3cccnc23)C1(C)C,3.05% (active),2.08%
Cc1ccc(-c2cc(C(=O)Oc3ccccc3Cl)no2)cc1C,0.23% (active),-0.03%
COC(=O)c1ccccc1NC(=O)CSc1ccccn1,93.1% (inactive),93.2%
O=C(COc1ccccc1)NC(C(=O)O)C12CC3CC(CC(C3)C1)C2 (stereo not given),112% (inactive),83.1%
Oc1ccc(-n2cccc2)cc1,84.2% (inactive),92.9%
CCN(CC(=O)NCc1ccc(Cl)cc1)C(=O)c1c(C)noc1C,84.2% (inactive),95.1%
Cc1ccc(Nc2nc3ccccc3nc2-n2nc(C)cc2C)c(Cl)c1,102% (inactive),86.6%
FC(F)(F)c1cc(-c2ccc(Br)cc2)n[nH]1,8.64% (active),4.24%
CN(C)/N=C/c1ccc(OC(=O)c2ccco2)cc1,91.3% (inactive),89.5%
CCOc1ccc(C(=O)N2CCC(Cc3ccccc3)CC2)cc1,122% (inactive),75.5%
COCCNc1ncnc2c1sc1nc(N3CCOCC3)c3c(c12)CCC3,111% (inactive),88.7%
CCOC(=O)c1c(C)csc1NC(=O)CC(=O)C(F)(F)F,2.75% (active),4.35%
CCOC(=O)c1cnc(SCSc2nc3ccccc3s2)nc1N,86.4% (inactive),87%
COCCNC(=O)c1cc(-c2cccc(Cl)c2)on1,92.5% (inactive),110%
COc1ccccc1CN=C(C)c1ccccc1O,101% (inactive),99.1%
Cc1ccccc1OCc1nc(C#N)c(NC(C)c2ccccc2)o1 (stereo not given),82.4% (inactive),79.9%
COC(=O)/C(C#N)=C(\NCc1ccc(Cl)cc1Cl)SC,99.2% (inactive),99.3%
CCC(C)NC(=O)Cn1nc(-c2ccccc2)c2cc(Cl)ccc21 (stereo not given),105% (inactive),86.8%
CCOc1ccc(C(=O)NN)cc1,77.2% (inactive),80.8%
CC1Cc2ccccc2N1c1ccc2ccccc2n1 (stereo not given),94.3% (inactive),99.6%
COc1cccc2c1OCc1sc3[nH]c(=S)[nH]c(=O)c3c1-2,50.5% (inactive),32.4%
Oc1c(Cl)cc(Cl)cc1C1Nc2cc(C(F)(F)F)ccc2-n2cccc21 (stereo not given),5.2% (active),6.75%
Cc1cccn2c(=O)cc(CN3CCC(C(=O)N4CCOCC4)CC3)nc12,98.4% (inactive),88.3%
CCOC(=O)c1cc2oc(C)cc2n1CCCN1C(=O)c2ccccc2C1=O,-0.65% (active),-0.53%
CCOC(=O)Nc1sccc1C(N)=O,106% (inactive),101%
